Measurements: PubChem BioAssay
Activity calls are given as the source filed them. Unless noted, the rule behind the calls is not given here.

Assays:
[1] = compounds binding Alexa647 anti-His antibody – biochemical, small-molecule microarray, 635 nm fluorescence, artefact control for SMM control protein annotation, primary screen (AID 1128); conditions: higher = more signal;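 note: score merges feature fluorescence with signal-to-noise for each printed compound spot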
[2] = test system: Human papillomavirus type 1a E7 protein (residues 1-88); assay: HPV1a E7 small-molecule binders, primary screen, biochemical, small-molecule microarray, residues 1-88, 635 nm (AID 1129); conditions: small-molecule microarray binding, fluorescence 635 nm; higher = more signal
[3] = molecular target: Focal adhesion kinase 1 (Homo sapiens) (UniProt Q05397); assay: PTK2 protein binding on printed compound slides – biochemical, small-molecule microarray, 635/667 nm fluorescence, BSA, DTT, primary screen (AID 1130); conditions: 635 nm fluorescence, higher = more signal;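 note: composite of spot emission at 667 nm and signal to noise over triplicate slides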
[4] = test system: Fibrinogen (Alexa647-labelled); assay: Alexa647-fibrinogen binding to printed small molecules – biochemical, small-molecule microarray, 635/667 nm fluorescence, artefact control for SMM control-protein annotation, profiling panel (AID 1131); conditions: fibrinogen-A647 binding fluorescence, higher = more signal;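 note: z-score merges 667 nm fluorescence with per-spot signal-to-noise over triplicate slides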
[5] = molecular target: Follistatin (Homo sapiens) (UniProt P19883); assay: FST protein binding to printed compounds – biochemical, small-molecule microarray, 635/667 nm fluorescence, primary screen (AID 1132); conditions: 635 nm fluorescence, higher = more signal
[6] = molecular target: Fibroblast growth factor 2 (Homo sapiens) (UniProt P09038); assay: basic fibroblast growth factor binding to printed compounds – biochemical, small-molecule microarray, 635/667 nm fluorescence, primary screen (AID 1133); conditions: FGF2, fluorescence 635/667, higher = more signal
[7] = JC-1 mitochondrial potential readout, lung cancer cells – cell-based, A549, JC-1 fluorescence, basal, 24 h, 100 nL, profiling panel (AID 1138); conditions: higher = more signal;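 note: A549 lung adenocarcinoma cells under basal conditions with no added stimulus; test concentration not given here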
Lefty1 = Lefty1 protein binding to printed compounds – biochemical, small-molecule microarray, 635/667 nm fluorescence, primary screen (AID 1139); conditions: fluorescence 635/667, higher = more signal
[8] = test system: wheat germ agglutinin (Triticum aestivum), Alexa647-labelled; assay: Alexa647-WGA lectin binding to printed small molecules – biochemical, small-molecule microarray, 635/667 nm fluorescence, artefact control for SMM control-protein annotation, profiling panel (AID 1140); conditions: WGA-A647 binding, 635 nm fluorescence, higher = more signal;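 note: score merges 667 nm feature emission with signal to noise over triplicate slides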
[9] = molecular target: Luciferin 4-monooxygenase (Photinus pyralis) (UniProt P08659); assay: inhibition of purified Photinus pyralis luciferase – biochemical, luminescence, purified enzyme, 2006 set, primary screen (AID 1141); conditions: purified firefly luciferase, SteadyGlo luminescence, 30 min; higher = more signal, called active from +8 up or from −8 down;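 note: cell-free assay with purified firefly luciferase at 100 ng per well in PBS; test concentration not given here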
[10] = test system: Wnt5a (protein binding on small-molecule microarray); assay: small molecules binding Wnt5a protein – biophysical, small-molecule microarray, 635/667 nm fluorescence, primary screen (AID 1142); conditions: 635 nm fluorescence, higher = more signal;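 note: fluorescence read at 667 nm with signal to noise per printed feature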
[11] = ATP-based viability of Huh7 replicon cells – cell-based, CellTiter-Glo luminescence, basal, 48 h, cytotoxicity control for HCV replication inhibitor project, primary screen (AID 1143); conditions: higher = more signal, called active from +8 up or from −8 down;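 note: Huh7 hepatoma cells carrying a hepatitis C replication reporter with no stimulus; test concentration not given here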
[12] = Pseudomonas biofilm growth suppression – PAO1 strain, BacTiter-Glo luminescence, LB-PBS, primary screen (AID 1144); conditions: P. aeruginosa PAO1 biofilm, 12 h, higher = more signal
[13] = basal CRE-LacZ reporter activity in PC12 – cell-based, unstimulated, primary screen (AID 1145); conditions: no forskolin, luminescence, 4.5 h, higher = more signal, called active from +8 up or from −8 down
[14] = forskolin-driven CRE-LacZ activity in PC12 – cell-based, CRE-LacZ reporter, forskolin-stimulated, primary screen (AID 1146); conditions: luminescence, 4.5 h, higher = more signal, called active from +8 up or from −8 down;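 note: PC12 cells with 6xCRE LacZ reporter stimulated by forskolin 10 µM; beta-galactosidase reporter signal reflecting CREB driven transcription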
[15] = molecular target: Streptavidin (Streptomyces avidinii) (UniProt P22629); assay: compounds binding control protein streptavidin – biophysical, small-molecule microarray, 635/667 nm fluorescence, artefact control for SMM compound annotation, primary screen (AID 1147); conditions: higher = more signal;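 note: signal reflects streptavidin binding to arrayed compounds as a control protein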
[16] = probe aInhba binding on compound microarray – biochemical, small-molecule microarray, 635/667 nm fluorescence, primary screen (AID 1148); conditions: higher = more signal;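 note: score merges 667nm spot fluorescence with signal-to-noise for antibody binding to printed compounds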
Torsin-1A (Homo sapiens) [17] = molecular target: Torsin-1A (Homo sapiens) (UniProt O14656); assay: TOR1A wild-type binding on microarray – cell lysate, small-molecule microarray, lysate, 635/667 nm, primary screen (AID 1149); conditions: COS7 hTOR1A-WT lysate, 635 nm fluorescence, higher = more signal
Torsin-1A (Homo sapiens) [18] = molecular target: Torsin-1A (Homo sapiens) (UniProt O14656); assay: torsin A mutant lysate binding on microarrays – cell lysate, small-molecule microarray, COS7 lysate, 635/667 nm fluorescence, primary screen (AID 1150); conditions: COS7 hTOR1A mutant lysate, 635 nm fluorescence, higher = more signal;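 note: score pools 667 nm emission and signal to noise measuring lysate protein binding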
[19] = test system: Sonic hedgehog protein (Shh); assay: Sonic hedgehog microarray binding compounds – biochemical, small-molecule microarray, 635/667 nm fluorescence, primary screen (AID 1151); conditions: 635 nm fluorescence, higher = more signal;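 note: Shh protein binding to compounds spotted on small-molecule microarray slides; score combines spot fluorescence intensity with signal-to-noise across triplicate slides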

Torsin-1A (Homo sapiens), sequence (O14656 whole entry, looked up): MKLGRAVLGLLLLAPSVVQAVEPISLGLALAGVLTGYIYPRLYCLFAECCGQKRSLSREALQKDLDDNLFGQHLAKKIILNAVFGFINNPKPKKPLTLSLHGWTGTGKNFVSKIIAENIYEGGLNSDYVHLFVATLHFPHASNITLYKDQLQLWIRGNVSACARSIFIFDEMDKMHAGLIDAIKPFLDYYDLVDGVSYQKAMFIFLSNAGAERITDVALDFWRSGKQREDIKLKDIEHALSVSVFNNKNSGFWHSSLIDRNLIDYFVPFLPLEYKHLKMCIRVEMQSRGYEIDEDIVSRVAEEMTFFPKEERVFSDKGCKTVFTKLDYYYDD
Follistatin (Homo sapiens), sequence (P19883 whole entry, looked up): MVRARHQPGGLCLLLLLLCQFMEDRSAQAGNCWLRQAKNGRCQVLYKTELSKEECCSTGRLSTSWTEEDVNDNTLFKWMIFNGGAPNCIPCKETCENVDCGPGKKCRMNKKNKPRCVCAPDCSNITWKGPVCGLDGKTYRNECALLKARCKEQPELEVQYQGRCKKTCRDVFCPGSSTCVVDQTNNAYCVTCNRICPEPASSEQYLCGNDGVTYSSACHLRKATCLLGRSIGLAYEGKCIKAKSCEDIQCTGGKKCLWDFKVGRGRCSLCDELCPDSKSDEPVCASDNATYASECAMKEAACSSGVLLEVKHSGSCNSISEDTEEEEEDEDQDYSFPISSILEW
Luciferin 4-monooxygenase (Photinus pyralis), sequence (P08659 whole entry, looked up): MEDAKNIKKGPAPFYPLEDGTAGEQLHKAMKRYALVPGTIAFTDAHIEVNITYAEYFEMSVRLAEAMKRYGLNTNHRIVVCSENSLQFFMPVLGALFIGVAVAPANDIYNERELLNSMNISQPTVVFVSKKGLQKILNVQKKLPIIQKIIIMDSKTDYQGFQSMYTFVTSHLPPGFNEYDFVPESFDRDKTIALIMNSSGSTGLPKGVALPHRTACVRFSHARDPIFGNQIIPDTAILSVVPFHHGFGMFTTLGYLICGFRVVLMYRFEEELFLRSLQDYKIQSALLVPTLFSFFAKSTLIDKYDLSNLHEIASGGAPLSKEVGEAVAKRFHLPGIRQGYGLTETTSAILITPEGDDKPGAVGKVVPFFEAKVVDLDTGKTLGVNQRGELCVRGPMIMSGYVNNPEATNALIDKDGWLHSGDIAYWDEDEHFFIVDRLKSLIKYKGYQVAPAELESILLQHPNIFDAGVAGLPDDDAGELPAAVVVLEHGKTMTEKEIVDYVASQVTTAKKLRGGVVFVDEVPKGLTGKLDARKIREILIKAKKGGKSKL
Fibroblast growth factor 2 (Homo sapiens), sequence (P09038 whole entry, looked up): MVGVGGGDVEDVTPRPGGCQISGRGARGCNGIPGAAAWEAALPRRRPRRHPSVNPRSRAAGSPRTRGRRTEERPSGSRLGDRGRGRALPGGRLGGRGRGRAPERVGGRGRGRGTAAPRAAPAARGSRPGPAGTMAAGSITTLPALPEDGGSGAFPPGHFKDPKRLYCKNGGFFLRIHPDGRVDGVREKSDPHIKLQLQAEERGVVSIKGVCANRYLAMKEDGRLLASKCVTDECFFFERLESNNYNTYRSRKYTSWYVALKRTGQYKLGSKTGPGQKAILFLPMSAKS
Focal adhesion kinase 1 (Homo sapiens), sequence (Q05397 whole entry, looked up): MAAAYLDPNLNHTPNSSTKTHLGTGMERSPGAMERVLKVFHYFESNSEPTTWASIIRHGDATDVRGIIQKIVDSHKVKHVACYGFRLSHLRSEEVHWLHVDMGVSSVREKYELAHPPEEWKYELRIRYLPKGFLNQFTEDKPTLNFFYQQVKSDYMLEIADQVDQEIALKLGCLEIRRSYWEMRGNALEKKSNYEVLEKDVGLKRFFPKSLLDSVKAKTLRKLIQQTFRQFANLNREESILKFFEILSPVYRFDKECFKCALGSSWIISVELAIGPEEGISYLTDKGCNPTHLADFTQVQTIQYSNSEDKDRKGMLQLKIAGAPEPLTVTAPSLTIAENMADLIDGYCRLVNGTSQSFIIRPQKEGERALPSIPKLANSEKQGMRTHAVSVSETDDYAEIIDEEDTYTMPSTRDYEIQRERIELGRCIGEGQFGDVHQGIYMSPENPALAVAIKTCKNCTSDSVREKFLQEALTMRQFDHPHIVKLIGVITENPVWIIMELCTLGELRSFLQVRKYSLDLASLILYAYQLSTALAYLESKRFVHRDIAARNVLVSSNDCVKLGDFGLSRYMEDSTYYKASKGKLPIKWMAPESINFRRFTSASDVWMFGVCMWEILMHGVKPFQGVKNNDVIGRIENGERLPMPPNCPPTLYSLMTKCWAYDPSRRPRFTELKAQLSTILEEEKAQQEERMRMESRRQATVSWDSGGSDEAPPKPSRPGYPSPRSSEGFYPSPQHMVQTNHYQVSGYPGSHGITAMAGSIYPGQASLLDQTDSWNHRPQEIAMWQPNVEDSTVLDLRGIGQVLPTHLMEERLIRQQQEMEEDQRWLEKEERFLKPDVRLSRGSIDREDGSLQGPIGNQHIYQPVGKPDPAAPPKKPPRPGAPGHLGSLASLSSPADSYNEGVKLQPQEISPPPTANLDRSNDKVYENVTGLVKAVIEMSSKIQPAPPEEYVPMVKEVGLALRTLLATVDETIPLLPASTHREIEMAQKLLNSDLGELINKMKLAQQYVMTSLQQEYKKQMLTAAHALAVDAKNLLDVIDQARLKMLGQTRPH
Streptavidin (Streptomyces avidinii), sequence (P22629 whole entry, looked up): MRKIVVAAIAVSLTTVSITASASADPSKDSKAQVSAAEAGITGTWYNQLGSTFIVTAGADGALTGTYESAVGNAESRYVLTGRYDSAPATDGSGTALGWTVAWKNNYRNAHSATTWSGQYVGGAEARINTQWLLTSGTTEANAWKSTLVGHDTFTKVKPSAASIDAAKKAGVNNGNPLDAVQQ

SMILES	composite z-score [1]	composite z-score [2]	composite z-score [3]	composite z-score [4]	composite z-score [5]	composite z-score [6]	z-score [7]	composite z-score (Lefty1)	composite z-score [8]	z-score [9]	composite z-score [10]	z-score [11]	z-score [12]	z-score [13]	z-score [14]	composite z-score [15]	composite z-score [16]	composite z-score (Torsin-1A (Homo sapiens) [17])	composite z-score (Torsin-1A (Homo sapiens) [18])	composite z-score [19]
C=C(C(=O)CC[C@H](OC(=O)c1cccnc1)c1ccc(OCCO)cc1)C(C)C	0.423	0.54	0.091	0.917	1.05	0.859	0.531	1.31	-0.052	-2.26 (inactive)	0.287	-2.33 (inactive)	0.143 (inactive)	17.9 (active)	2.79 (inactive)	0.548	-0.0857	1.12	0.541	1.47
O=C1O[C@@H](c2ccccc2)[C@@H](c2ccccc2)N2[C@@H](c3ccc(O)cc3)[C@]3(C(=O)Nc4ccc(C#CC5(O)CCCCCC5)cc43)[C@@H](C(=O)N3CCN(c4ncccn4)CC3)[C@H]12	1.69	1.22	0.56	0.925	0.642	0.385	-0.243	0.441	0.601	1.04 (inactive)	0.149	-1.37 (inactive)	-0.775 (inactive)	-0.231 (inactive)	0.204 (inactive)	0.849	-0.144	1.42	0.743	0.358
NC(=O)[C@@H]1[C@H]2C(=O)O[C@H](c3ccccc3)[C@H](c3ccccc3)N2[C@H](c2ccccc2OCCO)[C@@]12C(=O)Nc1ccc(C#CCCO)cc12	0.553	-0.464	0.155	0.947	-0.0704	-0.455	0.669	-0.128	0.335	1 (inactive)	-0.335	-3.21 (inactive)	-0.663 (inactive)	0.299 (inactive)	-0.445 (inactive)	0.837	-0.0407	-0.969	0.115	-0.116
COC(=O)C(CC#Cc1ccc2c(c1)[C@]1(C(=O)N2)[C@H](C(=O)N2CCc3cc(OC)c(OC)cc3C2)[C@H]2C(=O)O[C@H](c3ccccc3)[C@H](c3ccccc3)N2[C@@H]1c1ccc(O)cc1)C(=O)OC	2.77	1.22	0.695	0.867	1.49	1.84	-1.48	1.14	0.664	8.96 (active)	0.746	-3.3 (inactive)	-1.21 (inactive)	0.0384 (inactive)	-1.12 (inactive)	0.112	0.263	0.644	0.694	1.87
CC(C)C[C@H]1NC(=O)[C@H](C)NC(=O)[C@@]23C(=O)N[C@@H](Cc4ccccc4)C2[C@H](C)[C@@]2(C)O[C@H]2C3/C=C/C/C=C\CNC1=O (stereo not given in full)	0.528	-0.071	-0.0739	-1.65	0.321	-0.28	0.141	0.253	0.649	-0.8 (inactive)	-0.0392	0.288 (inactive)	0.325 (inactive)	2.03 (inactive)	-0.0505 (inactive)	-0.442	-0.176	-1.09	0.0821	0.366
